# Active and inactive are the calls of the source. Unless noted, how the calls were made is not given here.
# Columns and labels:
# [1] = A549 cell viability effects, profiling panel, calcein-AM fluorescence, 48 h, basal (AID 1162); details: higher = more signal; further: test concentration not given here
# [2] = adipocyte viability effects, profiling panel, cell-based, 3T3-L1 adipocytes, calcein-AM fluorescence, 48 h, basal (AID 1163); details: 3T3-L1 adipocytes viability, higher = more signal; further: test concentration not given here
# [3] = HepG2 cell viability effects, profiling panel, calcein-AM fluorescence, 48 h, basal (AID 1164); details: higher = more signal; further: test concentration not given here
# [4] = MM1S cell viability effects, profiling panel, calcein-AM fluorescence, 48 h, basal (AID 1165); details: higher = more signal;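 further: viability of MM1S multiple myeloma cells under basal unstimulated conditions; test concentration not given here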
# [5] = basal RPMI8226 viability, no added stimulus, profiling panel, cell-based, calcein-AM fluorescence, 48 h, PK04 Diversity Set (AID 1166); details: RPMI8226 myeloma viability, higher = more signal;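 further: cells grown under basal conditions without added stimulus; test concentration not given here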
# [6] = basal HepG2 mitochondrial membrane potential changes, profiling panel, cell-based, JC-1 fluorescence, 24 h, 100 nL compound (AID 1167); details: higher = more signal; further: test concentration not given here
# [7] = basal 3T3-L1 adipocyte mitochondrial potential changes, profiling panel, cell-based, JC-1 fluorescence, 3T3-L1 adipocytes, 24 h, 100 nL compound (AID 1168); details: JC-1 mitochondrial fluorescence, higher = more signal, called active from +8 up or from −8 down; further: test concentration not given here
# [8] = basal RPMI8226 mitochondrial membrane potential changes, profiling panel, cell-based, JC-1 fluorescence, 24 h, 100 nL compound (AID 1169); details: RPMI8226 myeloma, JC-1 mitochondrial potential fluorescence, higher = more signal; further: test concentration not given here
# [9] = basal MM1S mitochondrial membrane potential changes, profiling panel, cell-based, JC-1 fluorescence, 24 h, 100 nL compound (AID 1170); details: higher = more signal; further: test concentration not given here
# [10] = A549 lung cancer cell viability effects, profiling panel, resazurin fluorescence, 24 h, PK04 Diversity Set (AID 1171); details: higher = more signal, called active from +8 up or from −8 down; further: test concentration not given here
# [11] = HepG2 liver cancer cell viability effects, profiling panel, resazurin fluorescence, 24 h, PK04 Diversity Set (AID 1172); details: higher = more signal; further: test concentration not given here
# [12] = basal S. cerevisiae growth modulation, no modifier, primary screen, OD600, strain BY4716, 24 h, basal condition (AID 1173); details: OD600, 24 h, higher = more signal, called active from +8 up or from −8 down
# [13] = MM1S myeloma cell viability, profiling panel, resazurin fluorescence, basal, 24 h, PK04 Diversity Set (AID 1174); details: higher = more signal, called active from +8 up or from −8 down;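 further: MM1S multiple myeloma cell line; test concentration not given here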
# [14] = target: Dihydroorotate dehydrogenase (quinone), mitochondrial (Plasmodium falciparum (isolate 3D7)) (UniProt Q08210); assay: PfDHODH enzyme inhibitors, primary screen, biochemical, C-terminal His tag, absorbance 600 nm (AID 1175); details: DCIP absorbance 600 nm, higher = more signal, called active from +8 up or from −8 down;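 further: recombinant parasite enzyme with a five histidine tag at its C terminus; test concentration not given here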
# [15] = P. aeruginosa biofilm formation inhibitors, primary screen, strain PAO1, LB-PBS medium, absorbance 600 nm (AID 1176); further: test concentration not given here; details: P. aeruginosa PAO1 growth/biofilm, A600, 12 h; higher = more signal
# [16] = S. cerevisiae RM11-1a growth modifiers, primary screen, strain RM11-1a, OD600, basal, 24 h (AID 1177); details: OD600, 24 h, higher = more signal, called active from +8 up or from −8 down;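 further: cultures grown under basal conditions with no added stressor; test concentration not given here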
# [17] = E. coli acrAB mutant growth effects, primary screen, E. coli filamentation inducers, strain DRC39, OD650, 24 h (AID 1178); details: higher = more signal, called active from +8 up or from −8 down;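 further: growth measured as culture turbidity by optical density at 650 nm; test concentration not given here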
# [18] = E. coli acrAB mutant growth effects, primary screen, E. coli filamentation inducers, strain DRC39, OD650, 48 h (AID 1179);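 further: screen aims at cell division blockers that make cells filament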; details: E. coli DRC39 delta-acrAB growth, higher = more signal, called active from +8 up or from −8 down
# [19] = RPMI8226 myeloma cell viability, profiling panel, resazurin fluorescence, basal, 24 h, PK04 Diversity Set (AID 1180); details: higher = more signal;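 further: RPMI8826 multiple myeloma cell line at 5000 cells per well; test concentration not given here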
# [20] = target: E3 ubiquitin-protein ligase XIAP (Homo sapiens) (UniProt P98170); assay: XIAP binders, primary screen, biophysical, small-molecule microarray, fluorescence 635 nm (AID 1181); details: small-molecule microarray binding, higher = more signal;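 further: score merges 667 nm emission and signal to noise over triplicate slides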
# E3 ubiquitin-protein ligase XIAP (Homo sapiens), sequence (P98170 whole entry, looked up): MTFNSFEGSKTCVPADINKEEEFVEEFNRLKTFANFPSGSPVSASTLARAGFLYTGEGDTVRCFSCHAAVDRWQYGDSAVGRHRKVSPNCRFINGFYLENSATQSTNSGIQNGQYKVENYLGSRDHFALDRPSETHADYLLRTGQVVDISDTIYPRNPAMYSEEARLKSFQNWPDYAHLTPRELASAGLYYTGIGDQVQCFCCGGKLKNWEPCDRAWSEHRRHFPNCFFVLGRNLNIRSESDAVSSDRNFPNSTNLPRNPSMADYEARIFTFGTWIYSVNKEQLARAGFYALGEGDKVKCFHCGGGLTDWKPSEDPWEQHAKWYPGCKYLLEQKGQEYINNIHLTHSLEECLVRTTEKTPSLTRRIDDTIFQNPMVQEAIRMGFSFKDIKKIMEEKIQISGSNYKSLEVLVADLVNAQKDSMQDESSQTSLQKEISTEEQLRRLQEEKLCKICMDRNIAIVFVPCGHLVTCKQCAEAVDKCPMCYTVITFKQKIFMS
# Dihydroorotate dehydrogenase (quinone), mitochondrial (Plasmodium falciparum (isolate 3D7)), sequence (Q08210 whole entry, looked up): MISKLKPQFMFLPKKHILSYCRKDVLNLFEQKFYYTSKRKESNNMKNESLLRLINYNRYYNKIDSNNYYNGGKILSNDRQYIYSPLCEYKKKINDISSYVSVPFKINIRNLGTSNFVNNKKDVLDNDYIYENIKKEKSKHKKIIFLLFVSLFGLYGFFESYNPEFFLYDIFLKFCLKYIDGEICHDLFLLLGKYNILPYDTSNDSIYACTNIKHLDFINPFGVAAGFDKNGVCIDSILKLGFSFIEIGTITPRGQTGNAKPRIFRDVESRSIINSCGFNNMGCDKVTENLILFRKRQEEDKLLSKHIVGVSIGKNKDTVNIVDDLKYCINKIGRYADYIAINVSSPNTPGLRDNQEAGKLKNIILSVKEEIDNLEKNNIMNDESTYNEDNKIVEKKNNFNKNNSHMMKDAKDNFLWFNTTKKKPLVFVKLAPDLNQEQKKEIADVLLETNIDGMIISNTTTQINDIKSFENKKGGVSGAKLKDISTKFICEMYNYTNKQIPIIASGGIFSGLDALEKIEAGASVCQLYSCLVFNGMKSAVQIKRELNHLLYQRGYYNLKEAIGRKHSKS
smiles,measurement,setting,value
CO[C@H]1COC(=O)[C@H](C)NC(=O)CC=C[C@@H](C)[C@H](OC)COC(=O)[C@@H](OCc2ccccc2)C=C[C@@H]1C,z-score,[1],0.0192
same,z-score,[2],0.0912
same,z-score,[3],0.645
same,z-score,[4],-0.144
same,z-score,[5],-0.646
same,z-score,[6],0.00399
same,z-score,[7],-0.29 (inactive)
same,z-score,[8],-0.0466
same,z-score,[9],0.474
same,z-score,[10],0.703 (inactive)
same,z-score,[11],1.15
same,z-score,[12],-0.479 (inactive)
same,z-score,[13],0.346 (inactive)
same,composite z-score,[14],0.234 (inactive)
same,z-score,[15],-0.838 (inactive)
same,z-score,[16],-0.462 (inactive)
same,z-score,[17],0.575 (inactive)
same,z-score,[18],0.2 (inactive)
same,z-score,[19],0.323
same,composite z-score,[20],-0.142
O=C(NN=C1C[C@@H](O)[C@@H](O)[C@@H]2[C@@H]3C(=O)N(Cc4ccccc4)C(=O)[C@@H]3CC[C@@H]12)OCc1ccccc1,z-score,[1],0.272
same,z-score,[2],-0.201
same,z-score,[3],-0.258
same,z-score,[4],0.372
same,z-score,[5],0.582
same,z-score,[6],1.23
same,z-score,[7],0.806 (inactive)
same,z-score,[8],-0.37
same,z-score,[9],-1.53
same,z-score,[10],-0.534 (inactive)
same,z-score,[11],0.348
same,z-score,[12],-1.17 (inactive)
same,z-score,[13],0.0873 (inactive)
same,composite z-score,[14],-1.65 (inactive)
same,z-score,[15],0.352 (inactive)
same,z-score,[16],-0.139 (inactive)
same,z-score,[17],0.851 (inactive)
same,z-score,[18],0.279 (inactive)
same,z-score,[19],0.131
same,composite z-score,[20],-0.0344
COc1ccc(O[C@H]2C=C[C@@H](c3ccccc3)O[C@@H]2CON=C(C)CCC(=O)OC[C@H]2O[C@H](c3ccccc3)C=C[C@@H]2Oc2ccc(OC)cc2)cc1,z-score,[1],-0.094
same,z-score,[2],-0.603
same,z-score,[3],-0.144
same,z-score,[4],-1.44
same,z-score,[5],-0.31
same,z-score,[6],1.08
same,z-score,[7],0.244 (inactive)
same,z-score,[8],0.534
same,z-score,[9],-0.492
same,z-score,[10],0.305 (inactive)
same,z-score,[11],0.319
same,z-score,[12],0.917 (inactive)
same,z-score,[13],0.427 (inactive)
same,composite z-score,[14],-0.497 (inactive)
same,z-score,[15],-0.868 (inactive)
same,z-score,[16],1.26 (inactive)
same,z-score,[17],0.277 (inactive)
same,z-score,[18],0.434 (inactive)
same,z-score,[19],0.476
same,composite z-score,[20],-0.195
COc1cccc([C@H]2Oc3ccc(OC)cc3C(=NOC[C@@H](C)[C@H](OCc3ccccc3)C(C)C)[C@@H]2O)c1,z-score,[1],-0.956
same,z-score,[2],0.488
same,z-score,[3],-0.744
same,z-score,[4],-0.596
same,z-score,[5],-2.12
same,z-score,[6],-3.51
same,z-score,[7],-0.65 (inactive)
same,z-score,[8],-0.188
same,z-score,[9],0.748
same,z-score,[10],0.385 (inactive)
same,z-score,[11],-0.214
same,z-score,[12],0.635 (inactive)
same,z-score,[13],-0.0524 (inactive)
same,composite z-score,[14],-0.212 (inactive)
same,z-score,[15],0.347 (inactive)
same,z-score,[16],0.846 (inactive)
same,z-score,[17],0.221 (inactive)
same,z-score,[18],-1.18 (inactive)
same,z-score,[19],0.0541
same,composite z-score,[20],0.0015
COC(=O)[C@H](C)NC(=O)CCC1CC(OC(=O)NCc2cccc3ccccc23)CC2(CCCC(COC(=O)NCC(c3ccccc3)c3ccccc3)O2)O1 (stereo not given in full),z-score,[1],-0.101
same,z-score,[2],-0.294
same,z-score,[3],-0.618
same,z-score,[4],-3.41
same,z-score,[5],-1.22
same,z-score,[6],1.21
same,z-score,[7],-0.0303 (inactive)
same,z-score,[8],-0.125
same,z-score,[9],-0.493
same,z-score,[10],2.23 (inactive)
same,z-score,[11],1.64
same,z-score,[12],-0.425 (inactive)
same,z-score,[13],0.945 (inactive)
same,composite z-score,[14],0.0975 (inactive)
same,z-score,[15],-1.24 (inactive)
same,z-score,[16],0.15 (inactive)
same,z-score,[17],0.0127 (inactive)
same,z-score,[18],0.393 (inactive)
same,z-score,[19],1.04
same,composite z-score,[20],-0.108
CCOC(=O)[C@H](Cc1ccccc1)NC(=O)OC1CC(CCC2CC(CC)=NO2)OC2(CCCC(COC(=O)NCCC(C)C)O2)C1 (stereo not given in full),z-score,[1],-0.0093
same,z-score,[2],-1.14
same,z-score,[3],-1.1
same,z-score,[4],-3.44
same,z-score,[5],-3.72
same,z-score,[6],-0.0294
same,z-score,[7],0.513 (inactive)
same,z-score,[8],-0.462
same,z-score,[9],-1.22
same,z-score,[10],0.453 (inactive)
same,z-score,[11],0.239
same,z-score,[12],0.633 (inactive)
same,z-score,[13],0.264 (inactive)
same,composite z-score,[14],-0.133 (inactive)
same,z-score,[15],0.226 (inactive)
same,z-score,[16],0.136 (inactive)
same,z-score,[17],0.347 (inactive)
same,z-score,[18],0.205 (inactive)
same,z-score,[19],0.65
same,composite z-score,[20],-0.22
CO[C@H]1COC(=O)CC=C[C@@H](C)[C@H](OC)COC(=O)[C@@H]2CCCN2C(=O)CC=C[C@@H]1C,z-score,[1],0.976
same,z-score,[2],0.308
same,z-score,[3],-0.259
same,z-score,[4],0.491
same,z-score,[5],-0.394
same,z-score,[6],0.0843
same,z-score,[7],-0.0391 (inactive)
same,z-score,[8],-0.83
same,z-score,[9],1.22
same,z-score,[10],0.572 (inactive)
same,z-score,[11],0.251
same,z-score,[12],-1.87 (inactive)
same,z-score,[13],0.616 (inactive)
same,composite z-score,[14],0.52 (inactive)
same,z-score,[15],-0.638 (inactive)
same,z-score,[16],-0.055 (inactive)
same,z-score,[17],0.601 (inactive)
same,z-score,[18],0.53 (inactive)
same,z-score,[19],0.136
same,composite z-score,[20],0.196
O=C1C[C@@H](O)[C@@H](O)[C@@H]2[C@@H]3C(=O)N(C[C@@H]4CCCO4)C(=O)[C@@H]3CC[C@H]12,z-score,[1],-0.232
same,z-score,[2],-0.42
same,z-score,[3],0.614
same,z-score,[4],0.136
same,z-score,[5],0.433
same,z-score,[6],0.446
same,z-score,[7],0.763 (inactive)
same,z-score,[8],-0.131
same,z-score,[9],-0.586
same,z-score,[10],-0.747 (inactive)
same,z-score,[11],-0.57
same,z-score,[12],-0.189 (inactive)
same,z-score,[13],-0.0898 (inactive)
same,composite z-score,[14],0.602 (inactive)
same,z-score,[15],-0.744 (inactive)
same,z-score,[16],0.739 (inactive)
same,z-score,[17],0.343 (inactive)
same,z-score,[18],0.17 (inactive)
same,z-score,[19],-0.449
same,composite z-score,[20],-0.28
CCOC(=O)[C@H](Cc1ccccc1)NC(=O)CCC1CC(OC(=O)NCCc2ccc(F)cc2)CC2(CCCC(COC(=O)NCC3CCCCC3)O2)O1 (stereo not given in full),z-score,[1],1.35
same,z-score,[2],-0.78
same,z-score,[3],0.901
same,z-score,[4],-3.14
same,z-score,[5],0.219
same,z-score,[6],0.809
same,z-score,[7],0.367 (inactive)
same,z-score,[8],-0.0221
same,z-score,[9],-1.29
same,z-score,[10],0.384 (inactive)
same,z-score,[11],0.211
same,z-score,[12],-0.362 (inactive)
same,z-score,[13],0.368 (inactive)
same,composite z-score,[14],-0.189 (inactive)
same,z-score,[15],0.781 (inactive)
same,z-score,[16],0.869 (inactive)
same,z-score,[17],0.828 (inactive)
same,z-score,[18],1.21 (inactive)
same,z-score,[19],0.772
same,composite z-score,[20],-0.0009

# — PubChem BioAssay
